Assay outcomes: PubChem, The Scripps Research Institute Molecular Screening Center
CHRM1 antagonist = antagonists of human M1 muscarinic receptor; inhibition, % at 3 µM; hit rate 1.3% among 360,000; CHO-K1 hM1, Fluo-8 calcium fluorescence, ACh EC80 antagonist;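 active = percent inhibition above its own plate's cutoff, namely the mean of that plate's compound wells plus 3 SD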;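 note: peak over basal fluorescence ratio during 140 s after agonist addition; 0% = ACh EC80 plus DMSO and 100% = DMSO alone without agonist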
Target sequence (P11229 whole entry, looked up): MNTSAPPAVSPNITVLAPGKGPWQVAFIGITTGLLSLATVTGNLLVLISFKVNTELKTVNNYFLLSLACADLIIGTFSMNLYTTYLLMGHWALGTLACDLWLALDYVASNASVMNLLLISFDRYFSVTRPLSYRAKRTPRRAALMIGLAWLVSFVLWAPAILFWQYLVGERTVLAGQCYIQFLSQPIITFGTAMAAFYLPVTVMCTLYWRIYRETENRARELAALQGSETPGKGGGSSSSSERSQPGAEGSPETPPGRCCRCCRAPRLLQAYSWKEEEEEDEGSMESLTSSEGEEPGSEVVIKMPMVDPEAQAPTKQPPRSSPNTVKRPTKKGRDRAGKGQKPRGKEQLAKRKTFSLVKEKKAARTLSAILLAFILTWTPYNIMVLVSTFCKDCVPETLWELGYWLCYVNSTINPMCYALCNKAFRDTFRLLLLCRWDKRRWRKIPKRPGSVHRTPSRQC
CHO-K1 Ca ag = nonselective activator or artifact in parental CHO-K1 cells; hit rate 0.48% among 360,000; activation, % at 3 µM; Fluo-8 calcium fluorescence; scaled to maximal ATP response, vehicle zero; AID 602248; in the data active = activation above about 15%;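 note: untransfected CHO-K1 host cells lacking M1 receptor as counterscreen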
CHO-K1 Ca PAM = nonselective activator or artifact in parental CHO-K1 calcium assay; ATP EC20, Fluo-8 calcium fluorescence; 0% at ATP EC20, 100% at ATP max; activation, % at 3 µM; hit rate 0.02% among 360,000;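 active = activation above the run cutoff, the mean activation of all test compounds plus 3 SD, cut at about 40% in these data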;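 note: peak over basal fluorescence ratio in a 140 s read after ATP addition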
CHRM1 agonist = activates human CHRM1 receptor | P11229 | CHO-K1 hM1, Fluo-8 calcium fluorescence, agonist mode; 0% DMSO, 100% acetylcholine EC100 | activation, % at 3 µM | hit rate 0.33% among 360,000;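 active = activation above the run's mean compound activation plus 3 SD, cut at about 16% in these data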;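 note: peak over basal fluorescence ratio within a 140 s kinetic read after compound addition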
CHO-K1 Ca antag = M1 antagonist counterscreen hit in parental CHO-K1 cells; inhibition, % at 3 µM; ATP-induced calcium, Fluo-8 fluorescence; AID 602250; hit rate 0.6% among 360,000;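 active = inhibition above a per-plate cutoff, the plate's mean sample inhibition plus 3 SD, cut at about 24% in these data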;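 note: 0% = DMSO plus EC80 ATP and 100% = DMSO alone without ATP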
CHRM1 PAM = human CHRM1 positive allosteric modulation. P11229. CHO-K1 hM1, Fluo-8 calcium fluorescence, ACh EC20; 0% = ACh EC20, 100% = maximal ACh. activation, % at 3 µM. hit rate 0.088% among 360,000; in the data active = activation above about 19%, passing the limit was not always enough
* = called active by the depositor. Most compounds without a hit are left out; they make up all but 2.4% or so of the library.

How did COc1cc(/C=C2/SC(=S)N(CC3CCCO3)C2=O)ccc1O (stereo not given) do in these assays?
CHRM1 antagonist: 19; CHO-K1 Ca ag: 18*; CHO-K1 Ca PAM: 5; CHRM1 agonist: 14; CHO-K1 Ca antag: 15; CHRM1 PAM: -5

What do the screens show for `CC1Cc2cc(-c3csc(NC(=O)Cc4cccs4)n3)ccc2N1S(C)(=O)=O` (stereo not given)?
CHRM1 antagonist: 26*; CHO-K1 Ca ag: 11; CHO-K1 Ca PAM: 9; CHRM1 agonist: 1; CHO-K1 Ca antag: 9; CHRM1 PAM: -12

How did CSc1ccccc1NC(=O)CN(C)Cc1cc(=O)n2ccsc2n1 do in these assays?
CHRM1 antagonist: 20; CHO-K1 Ca ag: 0; CHO-K1 Ca PAM: -10; CHRM1 agonist: -7; CHO-K1 Ca antag: 3; CHRM1 PAM: -7

Results for C1=C(c2ccc(-c3ccccc3)cc2)Nc2ncnn2C1c1ccco1 (stereo not given) ?
CHRM1 antagonist: 45*; CHO-K1 Ca ag: 38*; CHO-K1 Ca PAM: -11; CHRM1 agonist: 120*; CHO-K1 Ca antag: 29*; CHRM1 PAM: -30

What do the screens show for `CC(=O)Nc1cccc(NC(=O)COC(=O)CO/N=C(\C)c2ccc3c(c2)OCO3)c1`?
CHRM1 antagonist: 0; CHO-K1 Ca ag: 2; CHO-K1 Ca PAM: -7; CHRM1 agonist: -1; CHO-K1 Ca antag: -1; CHRM1 PAM: -2

What do the screens show for `Cc1cc(=O)n2nc(N3CCCC(C(=O)N4CCOCC4)C3)sc2n1` (stereo not given)?
CHRM1 antagonist: -14; CHO-K1 Ca ag: 1; CHO-K1 Ca PAM: 18; CHRM1 agonist: -2; CHO-K1 Ca antag: -11; CHRM1 PAM: 10

Results for C=CCc1cccc(/C=N/NC(=O)c2ccccc2Br)c1O ?
CHRM1 antagonist: -3; CHO-K1 Ca ag: 1; CHO-K1 Ca PAM: 44*; CHRM1 agonist: -8; CHO-K1 Ca antag: -16; CHRM1 PAM: 10

Results for Cc1ccc(OCC(O)CNCc2ccc(F)cc2)cc1 (stereo not given) ?
CHRM1 antagonist: -1; CHO-K1 Ca ag: 2; CHO-K1 Ca PAM: 9; CHRM1 agonist: -2; CHO-K1 Ca antag: 0; CHRM1 PAM: 4

How did CC(C(=O)Nc1ccc(S(=O)(=O)N2CCCC2)cc1)N1CCc2ccccc2C1 (stereo not given) do in these assays?
CHRM1 antagonist: 101*; CHO-K1 Ca ag: 1; CHO-K1 Ca PAM: 12; CHRM1 agonist: -7; CHO-K1 Ca antag: -16; CHRM1 PAM: -28

Results for Cc1ccc(S(=O)(=O)NN2C(=O)/C(=C/c3cccs3)SC2=S)cc1 ?
CHRM1 antagonist: -20; CHO-K1 Ca ag: -1; CHO-K1 Ca PAM: -23; CHRM1 agonist: 0; CHO-K1 Ca antag: 26*; CHRM1 PAM: 12

What do the screens show for `CCCCCCS(=O)[C@H]1CS(=O)(=O)C[C@@H]1S(=O)CCCCCC` (stereo not given in full)?
CHRM1 antagonist: 19*; CHO-K1 Ca ag: 0; CHO-K1 Ca PAM: 0; CHRM1 agonist: -5; CHO-K1 Ca antag: 10; CHRM1 PAM: -13

Results for COc1ccc(/C=C\C(=O)O[C@@H]2C(O)C(O[C@@H]3OC(C)[C@H](O[C@@H]4OCC(O[C@H]5O[C@H](CO)[C@@H](O)C(O)C5O)C(O)C4O)C(O)C3O)[C@H](OC(=O)[C@]34CCC(C)(C)C[C@@H]3C3=CCC5[C@@]6(C)CC(O)C(O[C@@H]7OC(CO)C(O)[C@H](O)[C@H]7O)[C@@](C)(C(=O)O)C6CC[C@@]5(C)[C@]3(CO)CC4)O[C@H]2C)cc1 (stereo not given in full) ?
CHRM1 antagonist: 85*; CHO-K1 Ca ag: 90*; CHO-K1 Ca PAM: -20; CHRM1 agonist: 95*; CHO-K1 Ca antag: 71*; CHRM1 PAM: -37

Results for Fc1ccccc1C1c2[nH]c3ccccc3c2CCN1Cc1cccn1-c1ncccn1 (stereo not given) ?
CHRM1 antagonist: 13; CHO-K1 Ca ag: 4; CHO-K1 Ca PAM: 0; CHRM1 agonist: -8; CHO-K1 Ca antag: 7; CHRM1 PAM: -15

How did Cc1cc(OCC(=O)Nc2ccc(CN3CCOCC3)cc2)ccc1Cl do in these assays?
CHRM1 antagonist: 4; CHO-K1 Ca ag: 12; CHO-K1 Ca PAM: -11; CHRM1 agonist: -1; CHO-K1 Ca antag: 12; CHRM1 PAM: 5

Results for Cc1cccc(C)c1C(OCCN(C)C)C1CCCCC1 (stereo not given) ?
CHRM1 antagonist: 99*; CHO-K1 Ca ag: 1; CHO-K1 Ca PAM: 3; CHRM1 agonist: -8; CHO-K1 Ca antag: 8; CHRM1 PAM: -26

What do the screens show for `COc1ccc(S(=O)(=O)Nc2ccccc2C(=O)Nc2nc(-c3ccc(F)cc3)cs2)cc1OC`?
CHRM1 antagonist: 29; CHO-K1 Ca ag: 15; CHO-K1 Ca PAM: -7; CHRM1 agonist: -5; CHO-K1 Ca antag: 33*; CHRM1 PAM: -14

How did COc1cccc(C(=O)C2CCCN(Cc3cccc(-n4nc(C)cc4C)c3)C2)c1 (stereo not given) do in these assays?
CHRM1 antagonist: 60*; CHO-K1 Ca ag: 1; CHO-K1 Ca PAM: 2; CHRM1 agonist: -10; CHO-K1 Ca antag: 1; CHRM1 PAM: -30

What do the screens show for `O=C1SCCN1N=Cc1ccc([N+](=O)[O-])o1`?
CHRM1 antagonist: -13; CHO-K1 Ca ag: 2; CHO-K1 Ca PAM: 12; CHRM1 agonist: -2; CHO-K1 Ca antag: -10; CHRM1 PAM: 6

What do the screens show for `O=C(COC(=O)c1cccc(Cl)c1)NCCN1C(=O)CSC1=O`?
CHRM1 antagonist: -4; CHO-K1 Ca ag: 0; CHO-K1 Ca PAM: 9; CHRM1 agonist: -5; CHO-K1 Ca antag: -10; CHRM1 PAM: -2

What do the screens show for `Cc1ccc(S(=O)(=O)Nc2c3ccccc3nc(=O)n2-c2ccccc2)cc1`?
CHRM1 antagonist: -9; CHO-K1 Ca ag: 1; CHO-K1 Ca PAM: -7; CHRM1 agonist: 3; CHO-K1 Ca antag: 26*; CHRM1 PAM: -4

How did Cc1cc(Nc2cccc(Cl)c2)nc(-c2ccccc2O)n1 do in these assays?
CHRM1 antagonist: -14; CHO-K1 Ca ag: 6; CHO-K1 Ca PAM: 9; CHRM1 agonist: -5; CHO-K1 Ca antag: 43*; CHRM1 PAM: 8

How did CC(c1ccccc1)n1c(Br)nc2c1c(=O)[nH]c(=O)n2C (stereo not given) do in these assays?
CHRM1 antagonist: -1; CHO-K1 Ca ag: 1; CHO-K1 Ca PAM: 5; CHRM1 agonist: -2; CHO-K1 Ca antag: -4; CHRM1 PAM: 2

Results for O=C(NC1CCCC1)c1cc(COc2ccc3ncccc3c2)on1 ?
CHRM1 antagonist: 31*; CHO-K1 Ca ag: 14; CHO-K1 Ca PAM: -1; CHRM1 agonist: 3; CHO-K1 Ca antag: 12; CHRM1 PAM: -12

How did CCOC(=O)C1CCCN(C(=O)Nc2c(-c3ccccc3)noc2C)C1 (stereo not given) do in these assays?
CHRM1 antagonist: 2; CHO-K1 Ca ag: 0; CHO-K1 Ca PAM: -18; CHRM1 agonist: 31*; CHO-K1 Ca antag: 7; CHRM1 PAM: -6

What do the screens show for `Cc1nn(Cc2ccccc2)c(=O)n1N(C)c1ncc(C(F)(F)F)cc1Cl`?
CHRM1 antagonist: -26; CHO-K1 Ca ag: 1; CHO-K1 Ca PAM: 12; CHRM1 agonist: -3; CHO-K1 Ca antag: -1; CHRM1 PAM: -4

What do the screens show for `COc1cc(NC(=O)c2ccc(-c3ccc(F)c(F)c3)c3ccoc23)cc(OC)c1OC`?
CHRM1 antagonist: -18; CHO-K1 Ca ag: -1; CHO-K1 Ca PAM: 8; CHRM1 agonist: 2; CHO-K1 Ca antag: -2; CHRM1 PAM: 15
